Screens as filed in PubChem BioAssay.
SW480 rerep: inducers of DNA re-replication in SW480 colon cancer cells; 340,000 compounds, 1.8% hits; SW480 DNA re-replication, Hoechst DNA content imaging, 48 h; AID 624297; Potency, µM (series often up to 46.1 µM), without a hit: top-dose re-replication activation, hits mostly activators; note: % of control where 0% means no effect; nearly all actives have a fitted effect of over 55% in size
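Quantitative HTS format with DMSO vehicle controls; 48 hr drug incubation at 37 C, then 40 min Hoechst staining and scanning imager measurement at 405 nm excitation.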
KB-V1 MDR tox: KB-V1 MDR subline cytotoxicity; KB-V1 MDR cells viability, CellTiter-Glo, 72 h; Potency, µM (top dose mostly 46.1 µM), hits mostly cytotoxic; 400,000 compounds, 3.4% hits; note: % is set by controls: 0 for no effect and ±100 for the full control effect; nearly all actives have a fitted effect of over 60% in size
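Luminescent ATP read-out (CellTiter-Glo, 10 min) measures survival of drug-selected KB-V1 MDR cells after 72 h, 37 degrees C compound exposure. Medium: phenol-red-free DMEM, 10% FBS. Values from fitted concentration-response curves.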
Gal4-VP16 FLuc: Gal4-VP16 reporter inhibition counter-screen | Drosophila S2 Gal4-VP16 UAS-luciferase, luminescence, 20 h | Potency, µM (top dose mostly 53.6 µM), inactives show at the top dose activity, negative = inhibition, usual class: inhibitors | 310,000 compounds, 3.5% hits | AID 2546;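 note: Gal4-VP16 expression switched on by copper sulfate through the metallothionein promoter; % is set by controls: 0 for no effect and ±100 for the full control effect; nearly all actives have a fitted effect of over 50% in size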
RORgamma inh: inhibitors of mouse ROR gamma transcriptional activity | Potency, µM (highest dose often 53.6 µM), for the others: at the highest dose activity change, negative = inhibition, actives largely listed as inhibitors | P51450 | AID 2551 | Drosophila S2 Gal4-RORgamma UAS-luciferase reporter, 20 h | 310,000 compounds, 5.4% hits; note: % is set by controls: 0 for no effect and ±100 for the full control effect; nearly all actives have a fitted effect of over 60% in size
Target sequence (P51450 whole entry, looked up, the tested form may be a part): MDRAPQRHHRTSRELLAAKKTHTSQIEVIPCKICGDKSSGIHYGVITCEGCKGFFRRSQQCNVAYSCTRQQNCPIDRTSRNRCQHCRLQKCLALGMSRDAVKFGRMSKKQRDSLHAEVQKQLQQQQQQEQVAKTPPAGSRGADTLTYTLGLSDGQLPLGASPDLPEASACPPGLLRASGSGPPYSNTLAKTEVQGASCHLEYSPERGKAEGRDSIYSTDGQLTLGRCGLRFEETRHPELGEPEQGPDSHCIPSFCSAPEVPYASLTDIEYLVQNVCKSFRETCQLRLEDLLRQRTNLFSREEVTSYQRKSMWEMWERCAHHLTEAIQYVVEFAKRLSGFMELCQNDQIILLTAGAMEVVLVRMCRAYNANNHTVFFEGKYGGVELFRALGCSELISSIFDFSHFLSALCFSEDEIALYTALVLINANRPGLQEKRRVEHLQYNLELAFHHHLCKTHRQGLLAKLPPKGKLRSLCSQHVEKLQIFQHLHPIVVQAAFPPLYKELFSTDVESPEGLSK
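Read-out: Photinus luciferase luminescence; inhibitors lower reporter signal. Insect Schneider cells with Gal4-ROR gamma fusion under metallothionein promoter, UAS reporter; 700 uM final copper sulfate induction, 20 hr, ambient temperature.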
MCF10A rerep: induces DNA re-replication in MCF 10a normal breast cells; MCF 10A DNA re-replication, Hoechst nuclear intensity, 48 h; Potency, µM (top dose mostly 46.1 µM), for the others: at the highest dose activity, positive = re-replication, most hits filed as activators; 350,000 compounds, 2.9% hits; note: % of control where 0% means no effect; nearly all actives have a fitted effect of over 50% in size
KB-3-1 cytotox: KB-3-1 parental cell cytotoxicity; 400,000 compounds, 1.4% hits; KB-3-1 viability, CellTiter-Glo ATP luminescence, 72 h; Potency, µM (titrated, usually from 46.1 µM), usual class: cytotoxic; AID 1347075; note: % is set by controls: 0 for no effect and ±100 for the full control effect; nearly all actives have a fitted effect of over 60% in size
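Cytotoxicity in the drug-sensitive parental line KB-3-1 was scored as loss of CellTiter-Glo luminescence following 72 h incubation with compound. Values come from curve fitting of normalized concentration-response data.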
* hit, by the source's call; i = inactive; ? = inconclusive; / = not tested or not shown. Hits are enriched below; roughly 10% of the tested compounds scored in any of these assays. Calls come from the whole dose curve; as a rule, active = well fitted curve in the direction sought with a large enough effect; inconclusive = small, poorly fitted or top-dose-only effect, or another doubt; inactive = no such curve, though single readings can be large; an effect the other way counts as inactive or inconclusive. Potency is the fitted concentration of half-maximal effect.

SMILES | SW480 rerep | KB-V1 MDR tox | Gal4-VP16 FLuc | RORgamma inh | MCF10A rerep | KB-3-1 cytotox
CCN(CC)c1ccc(NC(=O)c2cccc(C)c2)cc1S(=O)(=O)Nc1ccccc1OC | / | ? | -4.3% | 23.0% | 0.5% | i
CC(=O)C(C(C)=O)C(NC(=O)c1cccnc1)(C(F)(F)F)C(F)(F)F | ? | i | -9.7% | 1.6% | 20.6µM* | i
COc1cccc(Cn2c(SCC(=O)N3CCN(c4ccc(F)cc4)CC3)nc3ccccc32)c1 | / | i | / | / | / | i
COc1ccc(-c2ccc(=O)n(CC(=O)Nc3ccc(N(C)C)cc3)n2)cc1 | / | i | / | / | / | i
CCOc1ccc(-c2nn(CC(=O)NC3CCCCC3)c3c2cnc2ccc(C)cc23)cc1 | / | i | / | / | / | i
COc1cc(Cl)c(C)cc1NC(=O)Cn1cc(S(=O)(=O)N2CCC(C)CC2)c2ccccc2c1=O | / | i | / | / | / | i
CCOc1cc(/C=N/O)cc(Br)c1OCc1ccc(Cl)cc1 | ? | i | -18.9% | 0.7% | 11.2µM* | i
COC(=O)C1CC1C(NC(=O)[C@H]1CCCCN1)c1ccccc1 (stereo partly drawn) | / | / | -10.5% | 1.3% | / | /
COc1ccc(CN(C)C(=O)CCl)cc1 | ? | i | ? | ? | ? | i
Cc1ccc(NC(=O)CN(C)S(=O)(=O)c2cccs2)cc1F | 0.9% | 14.6µM* | -20.0% | ? | 4.8% | ?
CCn1c(O)c(C2=c3ccccc3=NC2=O)c2cc(Br)ccc21 | ? | i | -8.9% | ? | 16.4µM* | i
NC(=O)c1cccc(-c2ccnc3c2CC(C(=O)NCCC(F)(F)F)O3)c1 (stereo not drawn) | / | i | / | / | / | i
COc1cc(NC(=O)CN(C)S(=O)(=O)c2cccs2)cc(OC)c1 | -0.1% | i | 6.1% | 0.9% | -1.4% | i
c1ccc(NC2=NCCN2CCCC2CCCCC2)cc1 | 0.259µM* | i | / | / | 8.7% | i
COc1cccc(/C=N/Nc2nc3ccccc3n3cnnc23)c1O | ? | 6.51µM* | ? | ? | ? | ?
COc1ccc(CNC(=O)c2c(O)c3cccc4c3n(c2=O)CCC4)cc1 | -54.1% | 14.6µM* | 4.5% | 1.3% | -0.4% | i
CCCCN(C=O)c1c(CC)nc2c(OCc3ccc(C(F)(F)F)cc3)cccn12 | / | i | / | / | / | i
